# Experimental data: PubChem BioAssay
# The source made the active and inactive calls. Unless noted, the rule behind the calls is not given here.
# Columns and labels:
# [1] = A549 cell viability effects, profiling panel, calcein-AM fluorescence, 48 h, basal (AID 1162); conditions: higher = more signal; note: test concentration not given here
# [2] = adipocyte viability effects, profiling panel, cell-based, 3T3-L1 adipocytes, calcein-AM fluorescence, 48 h, basal (AID 1163); conditions: 3T3-L1 adipocytes viability, higher = more signal; note: test concentration not given here
# [3] = HepG2 cell viability effects, profiling panel, calcein-AM fluorescence, 48 h, basal (AID 1164); conditions: higher = more signal; note: test concentration not given here
# [4] = MM1S cell viability effects, profiling panel, calcein-AM fluorescence, 48 h, basal (AID 1165); conditions: higher = more signal;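 note: viability of MM1S multiple myeloma cells under basal unstimulated conditions; test concentration not given here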
# [5] = basal RPMI8226 viability, no added stimulus, profiling panel, cell-based, calcein-AM fluorescence, 48 h, PK04 Diversity Set (AID 1166); conditions: RPMI8226 myeloma viability, higher = more signal;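 note: cells grown under basal conditions without added stimulus; test concentration not given here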
# [6] = basal HepG2 mitochondrial membrane potential changes, profiling panel, cell-based, JC-1 fluorescence, 24 h, 100 nL compound (AID 1167); conditions: higher = more signal; note: test concentration not given here
# [7] = basal 3T3-L1 adipocyte mitochondrial potential changes, profiling panel, cell-based, JC-1 fluorescence, 3T3-L1 adipocytes, 24 h, 100 nL compound (AID 1168); conditions: JC-1 mitochondrial fluorescence, higher = more signal, called active from +8 up or from −8 down; note: test concentration not given here
# [8] = basal RPMI8226 mitochondrial membrane potential changes, profiling panel, cell-based, JC-1 fluorescence, 24 h, 100 nL compound (AID 1169); conditions: RPMI8226 myeloma, JC-1 mitochondrial potential fluorescence, higher = more signal; note: test concentration not given here
# [9] = basal MM1S mitochondrial membrane potential changes, profiling panel, cell-based, JC-1 fluorescence, 24 h, 100 nL compound (AID 1170); conditions: higher = more signal; note: test concentration not given here
# [10] = A549 lung cancer cell viability effects, profiling panel, resazurin fluorescence, 24 h, PK04 Diversity Set (AID 1171); conditions: higher = more signal, called active from +8 up or from −8 down; note: test concentration not given here
# [11] = HepG2 liver cancer cell viability effects, profiling panel, resazurin fluorescence, 24 h, PK04 Diversity Set (AID 1172); conditions: higher = more signal; note: test concentration not given here
# [12] = basal S. cerevisiae growth modulation, no modifier, primary screen, OD600, strain BY4716, 24 h, basal condition (AID 1173); conditions: OD600, 24 h, higher = more signal, called active from +8 up or from −8 down
# [13] = MM1S myeloma cell viability, profiling panel, resazurin fluorescence, basal, 24 h, PK04 Diversity Set (AID 1174); conditions: higher = more signal, called active from +8 up or from −8 down;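 note: MM1S multiple myeloma cell line; test concentration not given here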
# [14] = target: Dihydroorotate dehydrogenase (quinone), mitochondrial (Plasmodium falciparum (isolate 3D7)) (UniProt Q08210); test: PfDHODH enzyme inhibitors, primary screen, biochemical, C-terminal His tag, absorbance 600 nm (AID 1175); conditions: DCIP absorbance 600 nm, higher = more signal, called active from +8 up or from −8 down;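 note: recombinant parasite enzyme with a five histidine tag at its C terminus; test concentration not given here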
# [15] = P. aeruginosa biofilm formation inhibitors, primary screen, strain PAO1, LB-PBS medium, absorbance 600 nm (AID 1176); note: test concentration not given here; conditions: P. aeruginosa PAO1 growth/biofilm, A600, 12 h; higher = more signal
# [16] = S. cerevisiae RM11-1a growth modifiers, primary screen, strain RM11-1a, OD600, basal, 24 h (AID 1177); conditions: OD600, 24 h, higher = more signal, called active from +8 up or from −8 down;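 note: cultures grown under basal conditions with no added stressor; test concentration not given here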
# [17] = E. coli acrAB mutant growth effects, primary screen, E. coli filamentation inducers, strain DRC39, OD650, 24 h (AID 1178); conditions: higher = more signal, called active from +8 up or from −8 down;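 note: growth measured as culture turbidity by optical density at 650 nm; test concentration not given here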
# [18] = E. coli acrAB mutant growth effects, primary screen, E. coli filamentation inducers, strain DRC39, OD650, 48 h (AID 1179);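 note: screen aims at cell division blockers that make cells filament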; conditions: E. coli DRC39 delta-acrAB growth, higher = more signal, called active from +8 up or from −8 down
# [19] = RPMI8226 myeloma cell viability, profiling panel, resazurin fluorescence, basal, 24 h, PK04 Diversity Set (AID 1180); conditions: higher = more signal;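 note: RPMI8826 multiple myeloma cell line at 5000 cells per well; test concentration not given here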
# [20] = target: E3 ubiquitin-protein ligase XIAP (Homo sapiens) (UniProt P98170); test: XIAP binders, primary screen, biophysical, small-molecule microarray, fluorescence 635 nm (AID 1181); conditions: small-molecule microarray binding, higher = more signal;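 note: score merges 667 nm emission and signal to noise over triplicate slides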
# E3 ubiquitin-protein ligase XIAP (Homo sapiens), sequence (P98170 whole entry, looked up): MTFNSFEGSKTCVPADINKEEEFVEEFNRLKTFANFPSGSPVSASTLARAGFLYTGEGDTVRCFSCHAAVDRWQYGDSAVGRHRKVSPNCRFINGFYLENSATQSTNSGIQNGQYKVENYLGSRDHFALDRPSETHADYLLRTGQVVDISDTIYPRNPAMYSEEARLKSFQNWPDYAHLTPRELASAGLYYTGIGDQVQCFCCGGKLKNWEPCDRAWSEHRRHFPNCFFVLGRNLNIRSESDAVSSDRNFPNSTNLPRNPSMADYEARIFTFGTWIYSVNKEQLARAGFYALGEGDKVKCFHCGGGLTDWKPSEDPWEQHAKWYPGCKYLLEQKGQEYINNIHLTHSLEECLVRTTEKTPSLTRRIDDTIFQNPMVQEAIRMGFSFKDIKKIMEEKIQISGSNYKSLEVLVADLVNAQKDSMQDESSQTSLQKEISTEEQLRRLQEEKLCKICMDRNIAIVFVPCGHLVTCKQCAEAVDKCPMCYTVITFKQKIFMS
# Dihydroorotate dehydrogenase (quinone), mitochondrial (Plasmodium falciparum (isolate 3D7)), sequence (Q08210 whole entry, looked up): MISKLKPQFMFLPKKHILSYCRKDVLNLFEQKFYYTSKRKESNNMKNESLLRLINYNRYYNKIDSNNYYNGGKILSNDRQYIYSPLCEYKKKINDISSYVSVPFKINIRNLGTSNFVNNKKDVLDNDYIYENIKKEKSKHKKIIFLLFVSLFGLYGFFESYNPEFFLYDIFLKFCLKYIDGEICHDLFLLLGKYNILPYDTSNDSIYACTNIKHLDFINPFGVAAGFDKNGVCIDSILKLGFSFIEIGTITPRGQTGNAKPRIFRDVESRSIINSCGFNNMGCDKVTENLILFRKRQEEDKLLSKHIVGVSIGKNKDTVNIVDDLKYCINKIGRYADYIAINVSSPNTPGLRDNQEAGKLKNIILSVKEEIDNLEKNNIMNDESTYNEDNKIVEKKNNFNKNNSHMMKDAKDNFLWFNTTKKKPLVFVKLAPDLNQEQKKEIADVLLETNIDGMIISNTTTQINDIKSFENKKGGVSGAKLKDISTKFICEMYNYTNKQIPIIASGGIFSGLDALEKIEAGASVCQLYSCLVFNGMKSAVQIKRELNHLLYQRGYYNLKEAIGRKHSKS
Structure (SMILES),z-score [1],z-score [2],z-score [3],z-score [4],z-score [5],z-score [6],z-score [7],z-score [8],z-score [9],z-score [10],z-score [11],z-score [12],z-score [13],composite z-score [14],z-score [15],z-score [16],z-score [17],z-score [18],z-score [19],composite z-score [20]
C=CC[C@@H](OC(=O)Nc1ccc(OC)cc1)c1ccc(OCCO)cc1,-0.176,0.048,0.587,-1.2,-2.53,-1.92,-0.451 (inactive),-0.052,0.19,0.213 (inactive),-0.197,-3.85 (inactive),-0.561 (inactive),0.251 (inactive),0.438 (inactive),-0.373 (inactive),0.411 (inactive),-0.103 (inactive),-0.365,0.206
COc1ccc([Si](C)(C)[C@@H]2[C@@H](CCO)O[C@]3(C(=O)N(Cc4cccc(N5C(=O)c6cccc7cccc5c67)c4)c4ccccc43)[C@H]2C)cc1,-1.03,0.421,-3.42,-1.32,-4.25,-0.543,0.145 (inactive),-1.05,-1.77,-2.26 (inactive),-1.83,1.34 (inactive),-2.77 (inactive),0.518 (inactive),1.53 (inactive),5.01 (inactive),1.55 (inactive),0.97 (inactive),-3.49,-0.0351
CC(C)(C)N1CC=CC23O[C@@H]4C=CCOC(=O)[C@@H]4[C@H]2C(=O)N(CCCO)[C@@H]3C1=O (stereo not given in full),0.495,1.55,-0.0446,0.656,-0.664,-0.57,-0.272 (inactive),-0.379,0.745,-0.89 (inactive),-0.922,0.114 (inactive),-1.27 (inactive),-0.257 (inactive),-0.317 (inactive),0.297 (inactive),-1.04 (inactive),-0.955 (inactive),-0.808,0.55
CN1C(=O)C2C=CC(C(O)c3c(F)cccc3Cl)N(Nc3ccccc3)C2C1=O (stereo not given),-0.635,-0.924,-1.18,0.161,-1.42,-1.4,-0.144 (inactive),-0.725,0.302,-0.31 (inactive),-0.203,-1.03 (inactive),-0.682 (inactive),0.061 (inactive),0.627 (inactive),-0.284 (inactive),-1.11 (inactive),-0.618 (inactive),-0.679,0.0651
COc1ccc(NN2C(C(O)c3ccco3)C=CC3C(=O)N(C4CCCCC4)C(=O)C32)cc1 (stereo not given),-0.181,-0.637,1.37,0.739,-0.023,0.526,-1.23 (inactive),0.23,-1.23,0.405 (inactive),0.502,-1.11 (inactive),-1.59 (inactive),0.181 (inactive),0.546 (inactive),-0.0552 (inactive),-0.624 (inactive),-0.109 (inactive),-1.55,0.065
CC(=O)n1cc(C(O)C2C=CC3C(=O)N(Cc4ccccc4)C(=O)C3N2n2cnnc2)c2ccccc21 (stereo not given),-0.919,-0.0245,-0.392,-1.12,0.125,-1.07,-0.623 (inactive),0.563,-0.321,-0.756 (inactive),-0.227,0.319 (inactive),-0.929 (inactive),-0.351 (inactive),-0.514 (inactive),-0.371 (inactive),-1.34 (inactive),-1.4 (inactive),-1.27,0.764
COCC(=C=CC[C@H](O)c1cccc(OCCO)c1)C[C@H](O)c1ccccn1,1.39,0.101,1.25,0.0467,0.461,0.843,1.49 (inactive),0.237,-0.664,1.22 (inactive),1.51,1.65 (inactive),0.959 (inactive),-0.672 (inactive),0.437 (inactive),1.07 (inactive),1.38 (inactive),1.23 (inactive),1.66,-0.0453
Cc1ccc(C(C)CC(O)C2C=CC3C(=O)N(c4ccccc4)C(=O)C3N2Nc2ccc(C(C)C)cc2)o1 (stereo not given),-1.12,-0.279,0.137,-1.41,-1.19,-2.29,-1.44 (inactive),-0.778,0.772,-0.634 (inactive),-1.32,0.123 (inactive),-0.905 (inactive),0.824 (inactive),1.5 (inactive),0.685 (inactive),-0.751 (inactive),-0.682 (inactive),-1.03,-0.0238
CCOC(=O)C[C@H]1[C@H](OC(=O)c2ccccc2-c2ccccc2)[C@@H](NC(=O)c2ccc3ccccc3n2)c2cc(OCCCO)ccc2N1C(=O)c1ccc2ccccc2n1,0.923,1.65,0.877,0.497,-0.237,2.39,0.309 (inactive),0.356,-0.845,0.545 (inactive),0.922,-1.08 (inactive),0.833 (inactive),-0.431 (inactive),0.719 (inactive),-0.344 (inactive),1.33 (inactive),1.21 (inactive),-0.19,-0.162
